Results filed as inconclusive are left out. Active and inactive are the calls of the source. Calls follow the shape of the dose curve; as a rule, active = well fitted curve in the direction sought with a large enough effect; inconclusive = small, poorly fitted or top-dose-only effect, or another doubt; inactive = no such curve, though single readings can be large; an effect the other way counts as inactive or inconclusive.
Legend:
[1] = target: Glutathione peroxidase 1 (Homo sapiens) (UniProt P07203); test: Primary qHTS Assay for Inhibitors of Recombinant Selenoprotein Glutathione Peroxidase 1 (GPX1) (AID 1845191); settings: recombinant GPX1, GR-coupled NADPH fluorescence, 15 min; series mostly up to 48.8 µM; also: nearly all actives have a fitted effect of over 65% in size; as to activity, negative = inhibition: % is scaled to controls: 0 for no effect and ±100 for the full control effect
Glutathione peroxidase 1 (Homo sapiens), sequence (P07203 whole entry, looked up): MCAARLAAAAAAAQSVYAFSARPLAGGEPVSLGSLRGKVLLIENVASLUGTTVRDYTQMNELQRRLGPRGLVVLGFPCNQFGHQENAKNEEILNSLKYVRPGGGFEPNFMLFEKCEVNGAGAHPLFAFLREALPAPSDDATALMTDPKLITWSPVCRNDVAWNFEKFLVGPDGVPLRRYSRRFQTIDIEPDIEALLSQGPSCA
Outline: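 GPX1 10 nM, GR 100 nM, GSH 1 mM, NADPH 0.5 mM, CHP 0.5 mM (final). 30-min cpd preincubation, RT. Ex340/Em450 read t=0, t=15 min.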

[2] = target: Phospholipid hydroperoxide glutathione peroxidase GPX4 (Homo sapiens) (UniProt P36969); test: Primary qHTS Assay for Inhibitors of Recombinant Selenoprotein Glutathione Peroxidase 4 (GPX4) (AID 1845192); settings: recombinant GPX4, GR-coupled NADPH fluorescence, 15 min; series mostly up to 50 µM; also: nearly all actives have a fitted effect of over 65% in size; as to activity change, negative = inhibition: % is scaled to controls: 0 for no effect and ±100 for the full control effect
Phospholipid hydroperoxide glutathione peroxidase GPX4 (Homo sapiens), sequence (P36969 whole entry, looked up): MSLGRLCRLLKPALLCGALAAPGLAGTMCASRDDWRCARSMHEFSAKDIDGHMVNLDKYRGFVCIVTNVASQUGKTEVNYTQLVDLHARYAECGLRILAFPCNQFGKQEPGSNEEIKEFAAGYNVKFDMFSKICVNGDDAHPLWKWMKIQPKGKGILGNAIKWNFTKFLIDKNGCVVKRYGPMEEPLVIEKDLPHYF
Outline: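 qHTS, GR-coupled: GPX4 200 nM + cpd 30 min RT → GSH 1 mM, NADPH 0.5 mM, GR 100 nM → CHP 0.5 mM start; fluor 340/450 at t0 and t15 min; no-enzyme wells as control.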

[3] = target: Luciferin 4-monooxygenase (Photinus pyralis) (UniProt P08659); test: Primary firefly luciferase (FLuc) qHTS assay for identification of artifact compounds. (AID 1845220); settings: purified firefly luciferase, luminescence, 5 min; series mostly up to 54.1 µM; also: nearly all actives have a fitted effect of over 60% in size;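 as to activity change, negative = inhibition: plate controls were DMSO vehicle for no effect and no enzyme for full effect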
Outline: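 Reaction readout was CCD-imaged luminescence, taken 5 min after adding 10 nM purified firefly enzyme to compound-treated wells holding 10 uM luciferin and ATP in pH 7.6 buffer.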

[4] = Primary fluorescence-based thiol-reactive (MSTI) qHTS assay for identification of artifact compounds. (AID 1845221); settings: MSTI thiol-reactivity probe, 1 h; series mostly up to 53.8 µM;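 also: thiol-reactive compounds lower the probe fluorescence signal; nearly all actives have a fitted effect of over 65% in size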
Outline: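 qHTS titration of compound; 4 uM MSTI, PBS pH 7.4, 2% DMSO; 1 h RT, dark; fluorescence 525/598 nm; normalized to Acetyl-MSTI and MSTI; 4-parameter Hill fit.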

[5] = tested on: Nanoluciferase (engineered Oplophorus gracilirostris luciferase); test: Primary Nanoluciferase (NLuc) qHTS assay for identification of artifact compounds. (AID 1845222); settings: NLuc-conditioned medium, Nano-Glo luminescence, 5 min; series mostly up to 54.1 µM;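 also: NLuc secreted into diluted conditioned medium of S16 cells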
Outline: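 Concentration-response data were obtained by luminescence after 5 min with Nano-Glo substrate at 1:100. The enzyme was diluted S16 NLuc-expressing cell medium, preincubated with compound for 15 min at RT. Curves were fitted with a 4-parameter Hill model.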

CC(=O)N[C@H]1[C@H](O[C@H]2CC[C@@]3(C)C(CC[C@]4(C)C3CC=C3C5CC(C)(C)CC[C@]5(C(=O)O)[C@H](O[C@@H]5O[C@H](CO)[C@@H](O)[C@H](O)[C@H]5O)C[C@]34C)C2(C)C)O[C@H](CO[C@@H]2OC[C@H](O)[C@H](O)[C@H]2O[C@@H]2OC[C@@H](O)[C@H](O)[C@H]2O)[C@@H](O)[C@@H]1O (stereo partly drawn)
inactive: Potency [1] | Potency [2] | activity change, negative = inhibition [3] 2.58% [at 11.6 µM] | activity change, negative = thiol reactive [4] -21.6% [at 11.5 µM] | activity, negative = inhibition [5] -3.44% [at 11.6 µM]

CC1(CO)CC2C(O)C(=O)C3(CO)CC3(C)C2C1 (stereo not drawn)
inactive: Potency [1] | Potency [2] | Potency [3] | Potency [4] | Potency [5]

N#Cc1ccnc(N2C(=O)CC[C@H]2C(=O)N(c2cncc(F)c2)[C@H](C(=O)NC2CC(F)(F)C2)c2ccccc2Cl)c1
inactive: Potency [1] | Potency [2] | Potency [3] | Potency [4] | Potency [5]

CC(C(=O)O)C1CCC2(C)C3C(=O)C=C4C(CCC(=O)C4(C)C)C3(C)CCC12C (stereo not drawn)
inactive: Potency [1] | Potency [2] | Potency [3] | Potency [4] | Potency [5]

CCOc1ccc(C(Nc2ccccn2)c2ccc3ccc(C)nc3c2O)cc1C (stereo not drawn)
inactive: Potency [1] | Potency [2] | Potency [3] | Potency [5]

CC(=O)OC[C@]1(O)[C@H]2[C@H](OC(=O)CC(C)C)OC=C(CO[C@@H]3O[C@H](CO)[C@@H](O)[C@H](O)[C@H]3O)[C@H]2C[C@@H]1O
inactive: Potency [1] | Potency [2] | Potency [3] | Potency [5]

CC(C)C1=CC2=CCC3[C@](C)(CCC[C@@]3(C)C(=O)O)C2CC1=O (stereo partly drawn)
inactive: Potency [1] | Potency [2] | Potency [3] | Potency [4] | Potency [5]

C/C=C1/[C@H](O[C@@H]2O[C@H](CO)[C@@H](O)[C@H](O)[C@H]2O)OC=C(C(=O)OC)[C@H]1CC(=O)O[C@@H]1O[C@H](CO)[C@@H](O)[C@H](O)[C@H]1O
inactive: Potency [1] | Potency [2] | Potency [3] | Potency [4] | Potency [5]

CC(=O)OC(CSC1CCC(=O)OC(C)CCC(=O)C1)C(=O)O (stereo not drawn)
inactive: Potency [1] | Potency [2] | Potency [3] | Potency [4] | Potency [5]

NC1CCC(N[C@@H]2C[C@H]2c2ccccc2)CC1 (stereo partly drawn)
inactive: Potency [1] | Potency [2] | Potency [3] | Potency [4] | Potency [5]

O=C1[C@H](O[C@@H]2O[C@H](CO)[C@@H](O)[C@H](O)[C@H]2O)Oc2ccccc2N1O
inactive: Potency [1] | Potency [2] | Potency [3] | Potency [5]

C=CC(C)(C)C12CC3C(=O)NC(Cc4cnc[nH]4)C(=O)N3C1Nc1ccccc12 (stereo not drawn)
inactive: Potency [1] | Potency [2] | Potency [3] | Potency [4] | Potency [5]

C=CC1(C)CC(OC(=O)C(=C)C(O)COC(C)=O)C(C(=C)C(=O)OC)C(O)C1C(=C)CO (stereo not drawn)
inactive: Potency [1] | Potency [2] | Potency [3] | Potency [4] | Potency [5]

CC(C)[C@@H](C)/C=C/[C@@H](C)[C@H]1CC[C@H]2C3=CC=C4C[C@@H](O)CC[C@]4(C)[C@H]3CC[C@]12C
inactive: Potency [1] | Potency [2] | Potency [3] | Potency [4] | Potency [5]

CCC(C)C(=O)O[C@@H]1[C@@H](O)[C@@H](O[C@H]2O[C@H](CO)[C@@H](O)[C@H](O)[C@H]2O)O[C@H](CO)[C@H]1O (stereo partly drawn)
inactive: Potency [1] | Potency [2] | Potency [3] | Potency [5]

CC1(C)C(O)CCC2(C)C1C(O)C=C1COC(=O)C12O (stereo not drawn)
inactive: Potency [1] | Potency [2] | Potency [3] | Potency [5]

CC1(C)CCCC2(C)C(CO)C3CCC2C31 (stereo not drawn)
inactive: Potency [1] | Potency [2] | Potency [3] | Potency [4] | Potency [5]

CC(NC(=O)CC(=O)O)c1nc2ccccc2c(=O)[nH]1 (stereo not drawn)
inactive: Potency [1] | Potency [2] | Potency [3] | Potency [5]

CCc1c(CC(N)=O)c2cc(OCCCP(=O)(O)O)ccc2n1Cc1ccccc1
inactive: Potency [1] | Potency [2] | Potency [3] | Potency [5]

CC(C)(O)C1CCC2(C)C3C(O)C4C(C13)C42CO (stereo not drawn)
inactive: Potency [1] | Potency [2] | Potency [3] | Potency [5]

C[C@@H]1O[C@@H](O[C@H]2[C@H](OC(C#N)c3ccc(O)cc3)O[C@H](CO)[C@@H](O)[C@@H]2O)[C@H](O)[C@H](O)[C@H]1O (stereo partly drawn)
inactive: Potency [1] | Potency [2] | Potency [3] | Potency [5]

COc1ccc2c3c1O[C@H]1C[C@@H](O)C=C[C@@]31CCN(C)C2
inactive: Potency [1] | Potency [2] | Potency [3] | Potency [5]

OCCc1ccc(O[C@@H]2O[C@H](CO)[C@@H](O)[C@H](O)[C@H]2O)c(O)c1
inactive: Potency [1] | Potency [2] | Potency [3] | Potency [5]

COc1cc(N2CCC(N(C)C)CC2)ccc1Nc1ncc(Cl)c(Nc2ccccc2P(C)(C)=O)n1
inactive: Potency [1] | Potency [2] | Potency [3] | Potency [5]

From PubChem BioAssay (NCATS)
